Laboratory results as given in publication PMC7862700, “An all-to-all approach to the identification of sequence-specific readers for epigenetic DNA modifications on cytosine”.

Legend:
Test in all cases: DAPPL (digital affinity profiling via proximity ligation, sequencing); 10 mM Tris-HCl pH 7.5, 50 mM NaCl, 1 mM DTT, 4% glycerol, room temperature, 30 min; GST-TFs on glutathione beads, 16-mer random dsDNA library, 0.1% formaldehyde crosslink after washing; high values mean tight binding
Settings in all cases: protein: recombinant; tags: N-terminal GST; dsDNA, one strand shown
ERF = molecular target: T1, ERF (Homo sapiens, UniProt P50548 1-548)
T1 sequence: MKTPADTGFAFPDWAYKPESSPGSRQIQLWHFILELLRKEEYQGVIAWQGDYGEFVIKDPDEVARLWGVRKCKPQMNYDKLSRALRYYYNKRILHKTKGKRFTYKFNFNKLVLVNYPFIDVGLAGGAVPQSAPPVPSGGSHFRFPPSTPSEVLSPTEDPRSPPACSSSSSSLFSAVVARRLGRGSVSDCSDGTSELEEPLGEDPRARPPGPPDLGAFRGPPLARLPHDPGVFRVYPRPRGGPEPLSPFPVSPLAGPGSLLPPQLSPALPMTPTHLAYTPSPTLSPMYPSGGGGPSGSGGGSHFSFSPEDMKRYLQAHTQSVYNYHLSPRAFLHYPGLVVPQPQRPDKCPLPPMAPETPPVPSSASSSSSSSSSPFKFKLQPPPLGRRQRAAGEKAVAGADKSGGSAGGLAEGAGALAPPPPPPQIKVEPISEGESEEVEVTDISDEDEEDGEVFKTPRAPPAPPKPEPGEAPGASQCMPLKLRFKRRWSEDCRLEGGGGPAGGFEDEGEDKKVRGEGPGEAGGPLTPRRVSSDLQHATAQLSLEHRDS
Outline: (§1)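 Binding signal is each hexamer's read frequency for a factor divided by its frequency in the tag-only sample. The factors were GST-fused human transcription factors from yeast, captured on glutathione beads, DNA-barcoded and pooled with that sample. Pools were incubated with 200 nmole of a random double-stranded 16-mer DNA library in Tris/NaCl/DTT/glycerol buffer at room temperature for 30 min, then washed, crosslinked with 0.1% formaldehyde, proximity-ligated with BsaI/T4 ligase (1 h, 37 °C), PCR-amplified and sequenced on an Illumina NextSeq500.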

ETV3L = molecular target: T2, ETV3L (Homo sapiens, UniProt Q6ZN32 1-361)
T2 sequence: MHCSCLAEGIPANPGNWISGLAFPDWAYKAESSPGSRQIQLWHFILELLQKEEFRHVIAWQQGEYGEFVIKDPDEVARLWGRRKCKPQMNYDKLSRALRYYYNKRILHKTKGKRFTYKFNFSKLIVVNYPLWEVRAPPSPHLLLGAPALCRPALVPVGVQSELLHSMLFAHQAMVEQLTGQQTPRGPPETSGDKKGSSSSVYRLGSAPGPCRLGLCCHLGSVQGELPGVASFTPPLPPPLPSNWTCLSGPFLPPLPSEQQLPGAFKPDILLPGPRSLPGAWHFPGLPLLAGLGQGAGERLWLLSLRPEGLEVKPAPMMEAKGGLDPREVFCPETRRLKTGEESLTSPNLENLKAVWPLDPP
Outline: as §1

ETS2 = molecular target: T3, ETS2 (Homo sapiens, UniProt P15036 1-469)
T3 sequence: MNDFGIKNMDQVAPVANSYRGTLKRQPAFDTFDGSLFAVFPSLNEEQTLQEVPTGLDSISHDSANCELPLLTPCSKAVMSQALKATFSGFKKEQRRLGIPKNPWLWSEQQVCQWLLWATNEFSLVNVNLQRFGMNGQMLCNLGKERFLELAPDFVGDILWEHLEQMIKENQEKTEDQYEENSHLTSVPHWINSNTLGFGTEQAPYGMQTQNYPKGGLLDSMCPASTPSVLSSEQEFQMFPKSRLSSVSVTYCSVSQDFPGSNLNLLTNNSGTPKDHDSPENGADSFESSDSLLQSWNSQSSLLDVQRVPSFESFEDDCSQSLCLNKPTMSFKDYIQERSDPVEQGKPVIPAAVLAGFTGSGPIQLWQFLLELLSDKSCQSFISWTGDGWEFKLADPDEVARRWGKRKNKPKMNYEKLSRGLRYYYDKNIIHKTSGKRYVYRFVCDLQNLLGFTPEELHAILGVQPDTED
Outline: as §1

SPDEF = molecular target: T4, SPDEF (Homo sapiens, UniProt O95238 1-335)
T4 sequence: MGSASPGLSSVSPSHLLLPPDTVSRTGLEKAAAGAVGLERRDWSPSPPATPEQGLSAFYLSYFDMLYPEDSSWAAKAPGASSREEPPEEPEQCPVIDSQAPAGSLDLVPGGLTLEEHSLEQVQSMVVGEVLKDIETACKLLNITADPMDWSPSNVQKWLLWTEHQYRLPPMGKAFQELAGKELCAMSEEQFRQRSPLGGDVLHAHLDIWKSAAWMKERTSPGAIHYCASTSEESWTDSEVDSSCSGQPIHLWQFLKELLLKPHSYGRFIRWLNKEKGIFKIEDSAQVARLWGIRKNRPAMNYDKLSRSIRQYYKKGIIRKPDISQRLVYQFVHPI
Outline: as §1

ETV7 = molecular target: T5, ETV7 (Homo sapiens, UniProt Q9Y603 1-341)
T5 sequence: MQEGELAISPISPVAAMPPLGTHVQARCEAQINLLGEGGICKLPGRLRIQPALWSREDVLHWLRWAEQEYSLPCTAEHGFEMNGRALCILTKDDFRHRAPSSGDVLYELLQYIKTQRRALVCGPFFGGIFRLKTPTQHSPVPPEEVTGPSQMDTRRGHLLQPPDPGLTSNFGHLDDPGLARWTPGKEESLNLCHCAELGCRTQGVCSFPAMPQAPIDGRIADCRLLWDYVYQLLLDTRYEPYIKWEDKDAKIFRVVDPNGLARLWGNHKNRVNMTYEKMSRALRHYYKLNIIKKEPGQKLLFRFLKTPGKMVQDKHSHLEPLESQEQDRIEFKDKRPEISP
Outline: as §1

ELF5 = molecular target: T6, ELF5 (Homo sapiens, UniProt Q9UKW6-2 1-255)
T6 sequence: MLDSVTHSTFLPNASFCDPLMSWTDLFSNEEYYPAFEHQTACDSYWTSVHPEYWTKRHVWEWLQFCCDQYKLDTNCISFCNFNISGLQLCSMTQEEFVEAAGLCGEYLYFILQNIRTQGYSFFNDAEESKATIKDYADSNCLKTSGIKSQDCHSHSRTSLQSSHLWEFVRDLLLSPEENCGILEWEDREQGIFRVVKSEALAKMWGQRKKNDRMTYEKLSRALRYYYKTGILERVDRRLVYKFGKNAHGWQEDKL
Outline: as §1

ETV3 = molecular target: T7, ETV3 (Homo sapiens, UniProt P41162-2 1-143)
T7 sequence: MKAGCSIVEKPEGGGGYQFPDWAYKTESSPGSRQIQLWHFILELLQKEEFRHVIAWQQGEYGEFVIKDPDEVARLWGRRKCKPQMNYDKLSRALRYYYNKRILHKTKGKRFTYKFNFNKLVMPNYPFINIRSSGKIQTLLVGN
Outline: as §1

ETV6 = ETV6 (Homo sapiens, UniProt P41212 1-452)
Outline: as §1

ETV6, sequence (P41212 whole entry): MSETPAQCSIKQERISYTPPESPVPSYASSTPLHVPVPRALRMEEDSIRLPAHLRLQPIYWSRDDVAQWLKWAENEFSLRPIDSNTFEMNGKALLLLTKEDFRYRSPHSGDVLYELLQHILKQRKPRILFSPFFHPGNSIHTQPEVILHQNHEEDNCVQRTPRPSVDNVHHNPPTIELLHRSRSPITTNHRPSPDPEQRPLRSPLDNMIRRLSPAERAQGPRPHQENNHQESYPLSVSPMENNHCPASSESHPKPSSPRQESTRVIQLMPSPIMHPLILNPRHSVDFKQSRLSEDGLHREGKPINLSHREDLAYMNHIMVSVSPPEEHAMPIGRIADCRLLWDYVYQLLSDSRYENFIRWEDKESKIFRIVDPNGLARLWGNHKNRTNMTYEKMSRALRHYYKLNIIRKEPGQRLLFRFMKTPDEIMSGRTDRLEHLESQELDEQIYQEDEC

## TACGTT
ERF
  binding signal: 1.3 fold enrichment (6-mer frequency, TF over GST control)
ETV3L
  binding signal: 1.32 fold enrichment (6-mer frequency, TF over GST control)
ETS2
  binding signal: 1.21 fold enrichment (6-mer frequency, TF over GST control)
SPDEF
  binding signal: 1.22 fold enrichment (6-mer frequency, TF over GST control)
ETV7
  binding signal: 1.34 fold enrichment (6-mer frequency, TF over GST control)
ELF5
  binding signal: 1.27 fold enrichment (6-mer frequency, TF over GST control)
ETV3
  binding signal: 1.27 fold enrichment (6-mer frequency, TF over GST control)
ETV6
  binding signal: 1.38 fold enrichment (6-mer frequency, TF over GST control)

## ACCCAA
ERF
  binding signal: 1.13 fold enrichment (6-mer frequency, TF over GST control)
ETV3L
  binding signal: 1.13 fold enrichment (6-mer frequency, TF over GST control)
ETS2
  binding signal: 1.04 fold enrichment (6-mer frequency, TF over GST control)
SPDEF
  binding signal: 1.04 fold enrichment (6-mer frequency, TF over GST control)
ETV7
  binding signal: 1.14 fold enrichment (6-mer frequency, TF over GST control)
ELF5
  binding signal: 1.06 fold enrichment (6-mer frequency, TF over GST control)
ETV3
  binding signal: 1.01 fold enrichment (6-mer frequency, TF over GST control)
ETV6
  binding signal: 1.09 fold enrichment (6-mer frequency, TF over GST control)

## TGCTCA
ERF
  binding signal: 1.5 fold enrichment (6-mer frequency, TF over GST control)
ETV3L
  binding signal: 1.31 fold enrichment (6-mer frequency, TF over GST control)
ETS2
  binding signal: 1.36 fold enrichment (6-mer frequency, TF over GST control)
SPDEF
  binding signal: 1.28 fold enrichment (6-mer frequency, TF over GST control)
ETV7
  binding signal: 1.54 fold enrichment (6-mer frequency, TF over GST control)
ELF5
  binding signal: 1.38 fold enrichment (6-mer frequency, TF over GST control)
ETV3
  binding signal: 1.24 fold enrichment (6-mer frequency, TF over GST control)
ETV6
  binding signal: 1.28 fold enrichment (6-mer frequency, TF over GST control)

## CCGCAC
ERF
  binding signal: 1.46 fold enrichment (6-mer frequency, TF over GST control)
ETV3L
  binding signal: 1.55 fold enrichment (6-mer frequency, TF over GST control)
ETS2
  binding signal: 1.47 fold enrichment (6-mer frequency, TF over GST control)
SPDEF
  binding signal: 1.46 fold enrichment (6-mer frequency, TF over GST control)
ETV7
  binding signal: 1.4 fold enrichment (6-mer frequency, TF over GST control)
ELF5
  binding signal: 1.59 fold enrichment (6-mer frequency, TF over GST control)
ETV3
  binding signal: 1.61 fold enrichment (6-mer frequency, TF over GST control)
ETV6
  binding signal: 1.56 fold enrichment (6-mer frequency, TF over GST control)
